VDR inh: Inhibitors of the vitamin D receptor (VDR): qHTS | Vitamin D3 receptor (Homo sapiens), P11473 | Potency, µM, inactives show max response, negative = inhibition, usual class: inhibitors | AID 504847, 2011 | 0.93% of 400,000 active | VDR-SRC2-3 peptide fluorescence polarization, 2 h; further: on the % scale 0 is the no-effect control and ±100 the full control effect
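Measured by FP: displacement of SRC2-3 coactivator peptide from VDR by library compounds, following a two-hour ambient incubation.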
L3MBTL1 inh: qHTS Assay for the Inhibitors of L3MBTL1; Lethal(3)malignant brain tumor-like protein 1 (Homo sapiens), Q9Y468; AlphaScreen L3MBTL1–H3K9me1 peptide binding; Potency, µM (doses to about 57.1 µM), inactives show at the highest dose activity, negative = inhibition, hits mostly inhibitors; 0.66% of 230,000 active; AID 485360, 2010; further: on the % scale 0 is the no-effect control and ±100 the full control effect; nearly all actives have a fitted effect of over 60% in size
Target sequence (Q9Y468 whole entry, looked up): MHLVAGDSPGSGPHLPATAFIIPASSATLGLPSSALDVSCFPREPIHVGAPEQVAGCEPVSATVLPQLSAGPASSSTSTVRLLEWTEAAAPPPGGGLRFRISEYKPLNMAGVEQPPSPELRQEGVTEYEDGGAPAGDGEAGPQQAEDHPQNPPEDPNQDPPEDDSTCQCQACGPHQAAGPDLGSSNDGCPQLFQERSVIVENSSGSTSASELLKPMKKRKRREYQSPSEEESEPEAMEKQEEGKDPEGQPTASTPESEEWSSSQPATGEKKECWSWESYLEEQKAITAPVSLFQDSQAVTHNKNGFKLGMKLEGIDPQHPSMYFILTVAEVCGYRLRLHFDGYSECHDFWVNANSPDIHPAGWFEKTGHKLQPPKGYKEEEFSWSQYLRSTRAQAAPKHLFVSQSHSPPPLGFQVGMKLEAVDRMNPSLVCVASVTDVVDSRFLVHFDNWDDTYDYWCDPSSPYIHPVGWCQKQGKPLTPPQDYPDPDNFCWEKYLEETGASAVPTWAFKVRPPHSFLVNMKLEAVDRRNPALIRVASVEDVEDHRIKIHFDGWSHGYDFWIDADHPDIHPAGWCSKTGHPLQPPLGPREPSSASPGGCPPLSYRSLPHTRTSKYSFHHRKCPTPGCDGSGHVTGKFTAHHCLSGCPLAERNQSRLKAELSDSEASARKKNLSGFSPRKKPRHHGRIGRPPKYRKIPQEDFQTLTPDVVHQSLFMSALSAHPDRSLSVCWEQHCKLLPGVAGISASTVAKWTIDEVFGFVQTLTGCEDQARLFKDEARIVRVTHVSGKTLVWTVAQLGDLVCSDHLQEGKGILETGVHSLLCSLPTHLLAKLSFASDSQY
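AlphaScreen assay: L3MBTL1 (50 nM final) was preincubated 30 min at room temperature with biotinylated H3(1-15)K9me1 peptide (75 nM final), then 30 min with library compounds; streptavidin donor and nickel chelate acceptor beads (10 ug/mL final) added, 30 min dark.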
BAZ2B inh: qHTS Assay for Inhibitors of BAZ2B. Bromodomain adjacent to zinc finger domain protein 2B (Homo sapiens), Q9UIF8. AlphaScreen BAZ2B-H3K14Ac peptide displacement. Potency, µM (top dose mostly 114 µM), for inactives: at the highest dose activity change, negative = inhibition, most hits filed as inhibitors. 4.4% of 360,000 active; further: on the % scale 0 is the no-effect control and ±100 the full control effect; nearly all actives have a fitted effect of over 60% in size
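Complex of BAZ2B and biotin-H3K14Ac (50 nM apiece) forms over 30 min at RT, then faces library compounds up to 110 uM for another 30 min; AlphaScreen beads added, 20 min dark incubation, luminescence read.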
JMJD2A Tudor inh: qHTS Assay for Inhibitors of JMJD2A-Tudor Domain; Potency, µM (top dose mostly 114 µM), for the others: top-dose activity change, negative = inhibition, usual class: inhibitors; 4.4% of 390,000 active; AlphaScreen JMJD2A-Tudor / H3K4me3 peptide binding; Lysine-specific demethylase 4A (Homo sapiens), O75164; further: on the % scale 0 is the no-effect control and ±100 the full control effect; nearly all actives have a fitted effect of over 50% in size
HP1b chromo inh: HTS for Inhibitors of HP1-beta Chromodomain Interactions with Methylated Histone Tails. 0.56% of 390,000 active. AlphaScreen HP1-beta / biotin-H3K9me3 peptide binding. AID 540317, 2011. Chromobox protein homolog 1 (Homo sapiens), P83916. Potency, µM (doses to about 114 µM), for the others: at the highest dose activity change, negative = inhibition, usual class: inhibitors; further: nearly all actives have a fitted effect of over 70% in size
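Compound inhibition of the preformed complex between 50 nM HP1-beta and 50 nM biotinylated H3K9me3 peptide was read by AlphaScreen. Buffer was PBS pH 7.4 with 0.01% Tween-20. Incubations ran 30 min at room temperature, with 10 ug/mL donor/acceptor beads.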
PLK1 PBD block: qHTS for Inhibitors of PLK1-PDB (polo-like kinase 1 - polo-box domain): Primary Screen | Potency, µM, without a hit: max response, negative = inhibition, most hits filed as inhibitors | 2.8% of 360,000 active | Plk1 PBD binding of FITC phosphopeptide, fluorescence polarization | AID 720504, 2013; further: series mostly up to about 57 µM; on the % scale 0 is the no-effect control and ±100 the full control effect; nearly all actives have a fitted effect of over 65% in size
* hit, by the source's call; [ ] = remark or other dose. Shown are actives, neighbours in structure and some others; about 6.9% of the full set was active somewhere. The call rests on the fitted dose curve; in most records, active means well fitted curve in the direction sought with a large enough effect; inconclusive means small, poorly fitted or top-dose-only effect, or another doubt; inactive means no such curve, though single readings can be large; an effect the other way counts as inactive or inconclusive. Potency means the concentration at half of the fitted maximal effect.

Results for CCCCC[C@H](O)C/C=C1/C(=O)C=C[C@@H]1C/C=C\CCCC(=O)O ?
VDR inh: 50.1µM*

What do the screens show for `COC(=O)c1ccc2cc(OC)c(OC)cc2c1`?
PLK1 PBD block: -11.6%

What do the screens show for `CCOCCCNC(=O)c1c[nH]c2ccc(OCC)cc2c1=O`?
VDR inh: inconclusive; BAZ2B inh: -21.2%; JMJD2A Tudor inh: -11.8%[11.4 µM]; HP1b chromo inh: 5.2%; PLK1 PBD block: 29.9µM*

Results for COc1cc(F)c(S(=O)(=O)N2CCN(S(=O)(=O)c3ccc(N)cc3)CC2)c(F)c1 ?
JMJD2A Tudor inh: -6.1%

What do the screens show for `Fc1ccccc1NC(=S)Nc1cccc2cnccc12`?
VDR inh: inconclusive; L3MBTL1 inh: -2.5%; BAZ2B inh: -35.6%; JMJD2A Tudor inh: -35.7%; HP1b chromo inh: -29.7%; PLK1 PBD block: 29.9µM*

What do the screens show for `S=c1[nH]nc(C2CCCCC2)n1/N=C/C=C/c1ccccc1`?
VDR inh: -9.8%; L3MBTL1 inh: -13.1%; BAZ2B inh: inconclusive; JMJD2A Tudor inh: 79.4µM*; HP1b chromo inh: -33.7%; PLK1 PBD block: inconclusive

Results for Cc1nc2cnc(OCc3ccccc3)nc2n(Cc2ccc(F)cc2)c1=O ?
VDR inh: 2.7%

What do the screens show for `NC(Cc1ccc2nsnc2c1)C(=O)O` (stereo unspecified)?
VDR inh: 55.6%; JMJD2A Tudor inh: 2.24µM*; HP1b chromo inh: -8.5%; PLK1 PBD block: 1.4%

Results for O=S(=O)(Nc1ccccc1)c1cccc2nsnc12 ?
VDR inh: 9.8%; L3MBTL1 inh: -29.7%; BAZ2B inh: 50.1µM*; JMJD2A Tudor inh: inconclusive; HP1b chromo inh: inconclusive; PLK1 PBD block: -0.8%

What do the screens show for `COc1cc(Sc2ccc(C)cc2)c(OC)cc1N`?
VDR inh: -14.0%; L3MBTL1 inh: inconclusive; BAZ2B inh: 14.1µM*; JMJD2A Tudor inh: 22.4µM*; HP1b chromo inh: 28.2µM*; PLK1 PBD block: inconclusive

What do the screens show for `Cc1cccc(Cn2nnc3c2C(=O)c2ccccc2C3=O)c1`?
VDR inh: -7.8%; L3MBTL1 inh: -19.0%[11.4 µM]; BAZ2B inh: 12.6µM*; JMJD2A Tudor inh: -13.7%; HP1b chromo inh: -26.0%; PLK1 PBD block: -6.4%

Results for CCc1cccc(NC(=O)C(Cc2ccccc2)NS(=O)(=O)c2ccc3c(c2)oc(=O)n3C)c1 (stereo unspecified) ?
VDR inh: 6.6%; BAZ2B inh: 9.7%; JMJD2A Tudor inh: 1.0%; HP1b chromo inh: 68.4%

How did Cc1[nH]n(-c2ccc(Br)cc2)c(=O)c1/C=N/NC(=O)c1ccccc1 do in these assays?
VDR inh: -15.3%; L3MBTL1 inh: -0.9%; BAZ2B inh: 31.6µM*; JMJD2A Tudor inh: 79.4µM*; HP1b chromo inh: 38.3%; PLK1 PBD block: -8.4%

How did Cc1ccc(N(Cc2ccccc2F)S(C)(=O)=O)cc1C do in these assays?
VDR inh: -3.2%; BAZ2B inh: 56.2µM*; JMJD2A Tudor inh: 13.4%; HP1b chromo inh: 33.2%; PLK1 PBD block: -6.4%

What do the screens show for `Oc1ccc2ccccc2c1N=Nc1ccc(F)cc1`?
VDR inh: 34.1%; L3MBTL1 inh: inconclusive; BAZ2B inh: 2.24µM*; JMJD2A Tudor inh: 2.24µM*; HP1b chromo inh: 5.62µM*; PLK1 PBD block: 12.8%

Results for CCCCc1ccc(CC(=O)Nc2cc(S(=O)(=O)N3CCOCC3)ccc2O)cc1 ?
VDR inh: inconclusive; L3MBTL1 inh: -4.3%; BAZ2B inh: -34.9%; JMJD2A Tudor inh: -32.1%; HP1b chromo inh: -26.4%; PLK1 PBD block: 15µM*

Results for Cc1cccc(NC(=O)c2ccc3snnc3c2)c1 ?
VDR inh: 9.0%; BAZ2B inh: 0.7%; JMJD2A Tudor inh: 5.0%; HP1b chromo inh: 35.2%

What do the screens show for `O=C(Nc1n[nH]c(=S)s1)c1ccco1`?
VDR inh: -23.4%; L3MBTL1 inh: -14.5%; BAZ2B inh: inconclusive; JMJD2A Tudor inh: 3.55µM*; HP1b chromo inh: inconclusive; PLK1 PBD block: inconclusive

What do the screens show for `C[C@@H]1CC=C[C@H]2[C@H]1C(=O)N(Cc1ccccc1)[C@H]2c1ccc2ccccc2c1Br`?
VDR inh: -29.6%; BAZ2B inh: -0.3%; JMJD2A Tudor inh: 1.4%; HP1b chromo inh: 38.8%; PLK1 PBD block: 23.8µM*

How did Cc1c(OCC(=O)NCc2ccccn2)ccc2c3c(c(=O)oc12)CCCC3 do in these assays?
VDR inh: -2.7%; BAZ2B inh: -13.1%; JMJD2A Tudor inh: 50.1µM*; HP1b chromo inh: 13.5%[57 µM]; PLK1 PBD block: -9.0%

Results for CC(=O)c1ccc(OCCCN2CCCCC2)cc1 ?
VDR inh: 15.3%; BAZ2B inh: 50.1µM*; JMJD2A Tudor inh: 2.24µM*; HP1b chromo inh: inconclusive; PLK1 PBD block: -2.7%

What do the screens show for `O=C(O)Cn1c(-c2ccccn2)nc2ccccc21`?
VDR inh: -11.5%; L3MBTL1 inh: -2.4%; BAZ2B inh: 3.0%[57.1 µM]; JMJD2A Tudor inh: 50.1µM*; HP1b chromo inh: 13.5%; PLK1 PBD block: 3.0%

What do the screens show for `COc1ccccc1/C=C/C=c1\sc2nc(=O)c(Cc3ccccc3)nn2c1=O`?
VDR inh: inconclusive; BAZ2B inh: 44.7µM*; JMJD2A Tudor inh: 56.2µM*; HP1b chromo inh: -22.2%; PLK1 PBD block: inconclusive

What do the screens show for `COc1ccc(-n2ncc3c2CC(C)(C)CC3NC(=O)c2ccnn2C)cc1` (stereo unspecified)?
VDR inh: 9.5%; BAZ2B inh: -15.3%; JMJD2A Tudor inh: -2.8%; HP1b chromo inh: 42.5%; PLK1 PBD block: 1.3%

How did CCCCNC(=O)c1ccc(Cn2c(=S)[nH]c3c([nH]c4ccc(OC)cc43)c2=O)cc1 do in these assays?
VDR inh: -8.2%; L3MBTL1 inh: 1.9%; BAZ2B inh: -4.6%; JMJD2A Tudor inh: -32.0%; HP1b chromo inh: 15.9%; PLK1 PBD block: -4.2%

How did Cc1c(N2C(=O)/C(=C3/C(=O)N(C)c4ccccc43)SC2=S)c(=O)n(-c2ccccc2)n1C do in these assays?
VDR inh: -4.9%; L3MBTL1 inh: 9.9%; BAZ2B inh: 3.5%; JMJD2A Tudor inh: -4.5%; HP1b chromo inh: 25.0%; PLK1 PBD block: -15.1%

What do the screens show for `CCSc1nnc(NC(=O)CSc2sc3c(O)cc(=O)[nH]c3c2C#N)s1`?
VDR inh: 15.9%; BAZ2B inh: 79.4µM*; JMJD2A Tudor inh: inconclusive; HP1b chromo inh: -37.7%; PLK1 PBD block: 11.9µM*

How did CCc1cccc(OCCCCNCCOC)c1 do in these assays?
VDR inh: -13.0%; L3MBTL1 inh: -5.1%; JMJD2A Tudor inh: 7.08µM*; HP1b chromo inh: inconclusive; PLK1 PBD block: -0.4%
